Assay outcomes from PubChem.
Rows were chosen to be rich in hits. Some 2.4% of all compounds tested hit in one or more screens of this group.
D2 PAM-1 = positive allosteric modulators of human D2 dopamine receptor | actives 0.23% (n = 360,000) | DiscoveRx D2 beta-arrestin cells, luminescence, 90 min; 100% = 57 uM dopamine signal | P14416 | potentiation, % (no concentration beside the values); in the data active = potentiation above about 50%
Target sequence (P14416 whole entry, looked up): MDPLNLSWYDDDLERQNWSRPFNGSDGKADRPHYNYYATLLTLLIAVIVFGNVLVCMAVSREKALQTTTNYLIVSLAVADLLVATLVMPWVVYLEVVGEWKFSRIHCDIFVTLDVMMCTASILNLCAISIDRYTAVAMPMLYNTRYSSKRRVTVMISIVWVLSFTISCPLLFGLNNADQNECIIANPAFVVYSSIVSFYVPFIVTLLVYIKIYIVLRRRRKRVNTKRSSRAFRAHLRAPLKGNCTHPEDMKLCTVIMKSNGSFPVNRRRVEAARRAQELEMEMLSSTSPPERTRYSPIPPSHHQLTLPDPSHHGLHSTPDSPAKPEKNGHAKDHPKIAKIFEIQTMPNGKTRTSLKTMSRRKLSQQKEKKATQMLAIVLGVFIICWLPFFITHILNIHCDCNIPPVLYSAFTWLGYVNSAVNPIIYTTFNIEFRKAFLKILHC
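PathHunter beta-arrestin assay in DiscoveRx D2 cells. Compounds were added with an EC20 of dopamine (50 nM final) for 90 min at 37 deg C. Luminescence was read 1 h after detection reagent, with 57 uM dopamine as the EC100 control.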
D2 ag-1 = D2 dopamine receptor (human) agonism | P14416 | HEK293 T-REx D2 cells, calcium flux agonist mode | activation, % at 2 µM | actives 0.53% (n = 340,000);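 active = activation over 3 SD above normal in the single-dose calcium agonist read, cut at about 30% in these data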; note: 0% is about no effect
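Agonism is scored from calcium flux in a force-coupled, inducible HEK293 cell line expressing D2, read kinetically for 180 s after compound addition against dopamine controls.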
D2 ag-2 = activates the human D2 dopamine receptor | DiscoveRx PathHunter D2 beta-arrestin, luminescence, 90 min; 100% = 57 uM dopamine signal | activation, % (no concentration beside the values) | actives 0.084% (n = 360,000) | AID 624465; in the data active = activation above about 40%
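Agonist mode: compounds alone added to overnight-plated D2 PathHunter cells for 90 min at 37 C, with 57 uM final dopamine (EC100) defining full response. Beta-arrestin recruitment detected by chemiluminescent reagent, read after 1 h at ambient temperature.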
D2 antag = antagonizes the human D2 dopamine receptor | P14416 | HEK293 TREx D2 cells, calcium flux, dopamine EC80 | inhibition, % at 10 µM | actives 2% (n = 340,000) | AID 485344; in the data active = inhibition above about 30%; inactive = below that, where a call was filed; note: 0% is about no effect
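Cells plated overnight at 30 C with tetracycline; no-wash calcium dye, 30–90 min RT; 10 s baseline; compound pinned; 180 s read; EC80 dopamine added; another 180 s read.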
D2 PAM-2 = positively modulates the human D2 dopamine receptor allosterically. potentiation, % at 10 µM. actives 0.34% (n = 340,000). HEK293 T-REx D2, calcium flux, EC20 dopamine potentiation. P14416;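 active = potentiation over 3 SD above the plate norm, cut at about 30% in these data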; note: 0% is about no effect
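Potentiation of an EC20 dopamine calcium response is measured in a force-coupled, tetracycline-inducible Hek293 Trex D2 line. Compound-only kinetic reads over 180 s flag agonists before dopamine addition.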
* marks the source's active call; other numbers are inactive results; ? = inconclusive; / = no result shown.

SMILES | D2 PAM-1 | D2 ag-1 | D2 ag-2 | D2 antag | D2 PAM-2
CCc1ccc(NC(=O)C2CCN(S(=O)(=O)c3ccc4[nH]c5c(c4c3)CCCCC5)CC2)cc1 | / | 0 | / | / | -3
CCC1(c2ccc(F)cc2)NC(=O)N(CC(=O)c2ccc[nH]2)C1=O (stereo not given) | -13 | 1 | -3 | 30* | /
O=C(N/N=C/c1ccsc1)C1CC1 | -3 | 0 | -2 | 0 | 40*
CN1CCN(C(c2ccc(Cl)cc2Cl)c2sc3nc(-c4ccco4)nn3c2O)CC1 (stereo not given) | / | 1 | / | / | 11
O=C(CCS(=O)(=O)c1cccc2nonc12)NC1CCCCCC1 | -3 | 0 | -1 | -14 | 0
COc1ccc(CC(=O)Nc2c(C(=O)Nc3ccc(F)cc3)oc3ccccc23)cc1OC | / | 1 | / | / | 3
Cc1cc(C)n(C(=O)c2ccc(NC(=O)CC(C)C)cc2)n1 | -12 | 0 | -1 | 33* | -11
COc1ccc(CNC(=O)CCCN2C(=O)CSc3c2c(C)nn3-c2ccccc2)c(OC)c1 | / | / | / | / | 6
COc1cc(/C=N/NC(=O)c2cccc3ccccc23)cc(OC)c1OC | 3 | -3 | -2 | 30* | -11
C/C(=N\Nc1nc(C)cc(=O)[nH]1)C1CC1 | -1 | -1 | -3 | -4 | 14
Cc1cccc(N2CCN(C(=O)c3c(C)oc4ncnc(N5CCCCC5)c34)CC2)c1C | / | 0 | / | / | -2
Cn1c(SCc2ccccc2)nnc1-c1c[nH]c2ccccc12 | -8 | 1 | -4 | 35* | 7
CCN(CCCNC(=O)c1nn(-c2ccc(OC)c(Cl)c2)c(=O)c2c1c1ccccc1n2C)c1cccc(C)c1 | / | 0 | / | / | -1
CSc1ccc(CCNC(=O)c2cc3c(-c4ccccc4F)nn(C)c3s2)cc1 | / | 1 | / | / | -1
COc1cc2c(cc1OC)C(c1cc3cc4c(cc3[nH]c1=O)OCO4)N(C(=O)C1CC1)CC2 (stereo not given) | 5 | -1 | 1 | 33* | -7
CCn1c(=O)c(CCC(=O)NCCN2CCOCC2)c(C)c2c(C)nn(-c3ccccc3)c21 | -10 | -1 | 0 | 1 | 15
CC(=O)N1CCN(c2ccccc2NC(=O)c2ccc3ccccc3c2)CC1 | 4 | 0 | -1 | 46* | 4
Cc1cccc2sc(N(Cc3cccnc3)C(=O)C3CCCCC3)nc12 | / | -2 | / | / | /
c1ccc2oc(-c3csc(N4CCOCC4)n3)cc2c1 | -1 | 0 | -1 | -7 | 31*
COc1ccc(-c2nnc(SCC(=O)c3[nH]c(C)c(C(C)=O)c3C)o2)cc1 | -4 | 0 | 1 | -8 | 38*
O=C(COC(=O)c1cccs1)Nc1cccc(S(=O)(=O)N2CCOCC2)c1 | -7 | 1 | -2 | 36* | -3
Cc1ccc(-n2ncc3c(Nc4ccc(Oc5ccccc5)cc4)ncnc32)c(C)c1 | / | 1 | / | / | /
O=C(CSc1nc2c([nH]c3ccccc32)c(=O)n1-c1cccc(Cl)c1)N1CCc2ccccc21 | / | / | / | / | -6
CCc1ccc(OC(=O)c2cccnc2)cc1 | -6 | -2 | -6 | 32* | 2
Cc1ccc(COc2coc(CN3CCN(C(=O)c4ccco4)CC3)cc2=O)cc1 | -12 | 24 | 3 | -5 | 9
SMILES | D2 PAM-1 | D2 ag-1 | D2 ag-2 | D2 antag | D2 PAM-2
O=C(Nc1ccccn1)NC1CCCCC1 | -20 | 1 | -2 | -11 | 9
COc1cc2[nH]c(=O)n(CCCC(=O)N3CC=C(c4ccccc4)CC3)c(=O)c2cc1OC | -1 | 1 | -3 | 3 | 4
Cc1cc(C(=O)CSc2nnc(N)s2)c(C)n1CCc1ccc(Cl)cc1 | 11 | 0 | -1 | -20 | 5
Cn1cc(C(=O)NC2CCCCCCC2)c(=O)c2cc(S(=O)(=O)N3CCCC3)ccc21 | -6 | 2 | -2 | -10 | 32*
Cc1ccc(Cn2cc(CCC(=O)NC3CCC(C)CC3)c3ccccc32)cc1 (stereo not given) | / | 0 | / | / | 3
CCC1CCCCN1CCCNC(=O)c1cc2c(=O)oc3ccc(C)cc3c2s1 (stereo not given) | -24 | 1 | 3 | 36* | -2
O=C1C2CCCCN2C(=O)N1CCN1CCN(c2cccc(Cl)c2)CC1 (stereo not given) | -10 | / | 2 | / | /
COc1cccc(OC)c1OCCCNC1CCCC1 | -3 | 0 | -4 | 48* | -30
O=C(NC1CCc2ccccc21)c1cc(COc2ccc(F)cc2F)on1 (stereo not given) | -2 | 2 | -3 | 3 | 20
COc1ccc(COCC(O)CN2CCc3ccccc3C2)cc1OC (stereo not given) | -17 | / | -2 | / | /
C=C(C)Cn1c2ccc(NC(=S)NCc3ccccc3F)cc2c(=O)n1C | -6 | / | 103* | / | /
O=C(COC(=O)/C=C/c1cccc(F)c1)NNC(=O)c1ccccc1 | -4 | 0 | 6 | 45* | 4
CC(=O)c1cccc(N(CC(=O)Nc2ccccc2F)S(C)(=O)=O)c1 | 1 | 0 | -2 | 46* | -12
CCc1ccc(NC(=O)c2cc(-c3ccco3)on2)cc1 | -4 | 0 | -1 | -16 | 53*
O=C(CSc1nccn1-c1ccc(F)cc1)Nc1ccc2c(c1)OCO2 | -8 | 1 | -4 | -29 | 39*
CCN(CC)S(=O)(=O)c1ccc2c(c1)nc(CN(C)C(=O)Nc1ccc(C)c(F)c1)n2C | / | 0 | / | / | -14
Cc1cccc(NC(=O)c2cc3c(=O)n(Cc4cccnc4)ccc3nc2C)c1 | / | 2 | / | / | -4
N/C(=N\OC(=O)c1ccc(Cl)cc1Cl)c1ccc(Cl)cc1 | 114* | 0 | ? | 12 | 10
O=C(N/N=C/c1ccc(O)cc1)c1csc2ccccc12 | -5 | 0 | 1 | 32* | 4
CC1=CC(=O)CC2C1(C)CCC(C)C2(C)CCC(C)CC(=O)O (stereo not given) | -18 | 0 | 2 | 32* | 2
CC(C)Sc1nnc(-c2ccc(S(=O)(=O)N3CCOCC3)cc2)n1C | 2 | 0 | -4 | 35* | -2
Cc1cccc(C(=O)O/N=C(/c2ccccc2)c2ccncc2)c1 | 63* | -2 | ? | 0 | 12
O=C(COC(=O)C1=COCCO1)Nc1cc(S(=O)(=O)N2CCCCC2)ccc1Cl | -4 | 2 | 0 | 7 | 13
COC(=O)c1cc2oc3ccccc3c2n1Cc1cc(C)ccc1C | / | 0 | / | / | 30
CCc1ccc(NCc2cc3ccc(OC)cc3n(CC(=O)Nc3c(C)cc(C)cc3C)c2=O)cc1 | / | 0 | / | / | 6
O=C(COc1ccc(Br)cc1)Nc1ccc2c(c1)C(=O)NC2=O | -9 | 0 | -3 | 33* | -15
CC(Sc1nc2ccccc2c(=O)n1CCc1ccc(S(N)(=O)=O)cc1)C(=O)NC(N)=O (stereo not given) | 1 | -2 | 9 | 3 | 40*
